Only some compounds are listed: those with a hit (about 5.3% of all), similar ones and a draw of the others.
15-hLO-2 inh: qHTS Assay for Inhibitors of 15-hLO-2 (15-human lipoxygenase 2); Polyunsaturated fatty acid lipoxygenase ALOX15B (Homo sapiens), O15296; purified 15hLO-2, xylenol orange hydroperoxide absorbance; Potency, µM (titrated, usually from 57.1 µM), for inactives: at the highest dose activity change, negative = inhibition, hits mostly inhibitors; 110,000 compounds, 0.56% hits; AID 881, 2007; further: potency means the concentration at half of the fitted maximal effect; nearly all actives have a fitted effect of over 60% in size
Target sequence (O15296 whole entry, looked up): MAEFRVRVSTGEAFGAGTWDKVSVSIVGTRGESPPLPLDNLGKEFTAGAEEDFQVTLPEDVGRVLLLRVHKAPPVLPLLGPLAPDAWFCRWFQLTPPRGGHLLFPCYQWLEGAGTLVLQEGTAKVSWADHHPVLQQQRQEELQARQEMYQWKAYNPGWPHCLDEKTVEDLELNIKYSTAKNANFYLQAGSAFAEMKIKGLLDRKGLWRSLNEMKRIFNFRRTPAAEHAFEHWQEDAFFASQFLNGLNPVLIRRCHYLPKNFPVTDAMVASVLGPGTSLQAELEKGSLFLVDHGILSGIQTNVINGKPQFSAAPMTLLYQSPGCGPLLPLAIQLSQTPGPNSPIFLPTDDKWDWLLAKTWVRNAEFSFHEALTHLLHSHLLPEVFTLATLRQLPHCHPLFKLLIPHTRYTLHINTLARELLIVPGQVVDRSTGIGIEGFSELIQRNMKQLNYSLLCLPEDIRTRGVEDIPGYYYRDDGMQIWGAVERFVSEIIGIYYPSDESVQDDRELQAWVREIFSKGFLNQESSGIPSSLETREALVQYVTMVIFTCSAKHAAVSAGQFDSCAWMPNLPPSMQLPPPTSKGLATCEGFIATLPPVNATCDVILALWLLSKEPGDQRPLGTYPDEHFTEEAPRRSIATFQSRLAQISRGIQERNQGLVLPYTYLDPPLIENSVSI
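Enzyme 50 nM, AA 45 uM, 25 mM Hepes pH 7.5 + 0.01% Triton X-100; cpd preinc 15 min RT, rxn 90 min RT; stop/detect with 200 uM XO + 300 uM Fe(II) in 50 mM H2SO4, 30 min; A573/A405.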
IMPase Li cell: qHTS Assay for Identifying the Cell-Membrane Permeable IMPase Inhibitors: Potentiation with Lithium. Potency, µM (top dose mostly 59.4 µM), for the others: top-dose activity, negative = IMPase inhibition, usual class: inhibitors. CHO-M1 cells, IP1 TR-FRET (IP-One), carbachol + lithium. AID 1457, 2008. 210,000 compounds, 0.35% hits;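 further: IP1 builds up when IMPase is blocked and the TR-FRET signal falls; potency means the concentration at half of the fitted maximal effect; plate controls were basal vehicle for no effect and high inhibitor control for full effect; nearly all actives have a fitted effect of over 50% in size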
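Lithium-sensitised IP1 accumulation assay; M1-expressing CHO cells treated 30 min at 37C with compound. Competitive antibody detection by time-resolved FRET followed a 10 min room-temperature lysis step.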
12-hLO inh: qHTS Assay for Inhibitors of 12-hLO (12-human lipoxygenase). Polyunsaturated fatty acid lipoxygenase ALOX12 (Homo sapiens), P18054. purified 12-hLO, xylenol orange hydroperoxide absorbance. Potency, µM (series often up to 57.1 µM), for inactives: at the highest dose activity change, negative = inhibition, hits mostly inhibitors. 150,000 compounds, 0.12% hits. AID 1452, 2008; further: potency means the concentration at half of the fitted maximal effect; nearly all actives have a fitted effect of over 55% in size
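Hydroperoxide formation by human 12-lipoxygenase from 40 uM arachidonic acid was followed colorimetrically via ferric-xylenol orange complex, using the 573/405 nm absorbance ratio. Enzyme concentration was 150 nM, with 30 min reaction at room temperature.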
IMPase cell inh: qHTS Assay for Identifying the Cell-Membrane Permeable IMPase Inhibitors; Inositol monophosphatase 1 (Rattus norvegicus), P97697; 120,000 tested, under 10 active; inhibition (IP1 accumulation), % at 46.1 µM; CHO-M1 cells, IP1 accumulation, HTRF TR-FRET ratio; active means well fitted curve in the direction sought with a large enough effect in the signal ratio, not every such curve was filed as active; inconclusive means small, poorly fitted or top-dose-only effect, or a change in a side signal; inactive means no such curve, though single readings can be large or run the other way; the % refers to the signal ratio;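 further: cells stimulated with carbachol in lithium chloride buffer; plate controls were DMSO basal wells for no effect and reference inhibitor wells for full effect; higher means more IMPase inhibition seen as more IP1 and lower FRET ratio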
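Measured: the HTRF emission ratio (665/620 nm) plus the 620 nm donor channel, each fitted to the Hill equation to give AC50. Cells were CHO-M1 given compounds up to 46 uM and a 30 min carbachol stimulation at 37C.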
PNC assembly inh: High Content Assay for Compounds that inhibit the Assembly of the Perinucleolar Compartment. PC3M PTB-GFP, PNC prevalence imaging, 16 h; stronger effect = lower value. activity change (PNC), negative = inhibition, % at 10 µM. 140,000 compounds, 3.1% hits;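 active means readout at or below -70, meaning at least 70% loss of cells showing the perinucleolar compartment, a nuclear body marking cancer cells; inconclusive means readout between -30 and a set limit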;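 further: plate controls were DMSO wells for no effect and camptothecin positive control wells for full effect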
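PC3M cells stably expressing PTB-GFP, 750–1000 cells/well, treated 16 h at 37 °C with compound (23 nl of library stock), in duplicate. After paraformaldehyde fixation and Hoechst stain, imaged at 20x; PNC prevalence scored by image analysis.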
HPGD inh: qHTS Assay for Inhibitors of HPGD (15-Hydroxyprostaglandin Dehydrogenase); 15-hydroxyprostaglandin dehydrogenase [NAD(+)] (Homo sapiens), P15428; purified HPGD, NADH fluorescence kinetic, PGE2 substrate; Potency, µM, inactives show at the top dose activity change, negative = inhibition, hits mostly inhibitors; 150,000 compounds, 4.3% hits; AID 894, 2007; active means well fitted inhibition curve with a large enough effect, not every such curve was filed as active; inconclusive means small, poorly fitted or top-dose-only effect, or another doubt; inactive means no such curve, though single readings can be large or run the other way; further: potency means the concentration at half of the fitted maximal effect
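NADH formation kinetics: reaction with 30 uM PGE2 and 1 mM NAD+ (final), 20 nM enzyme, Tris-HCl pH 8 with Tween 20, after 15 min compound preincubation at room temperature. Fluorescence change, last versus first of five reads.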
Numbers without * were called inactive; [ ] = remark or other dose. Unless noted, the call rests on the fitted dose curve; in most records, active means well fitted curve in the direction sought with a large enough effect; inconclusive means small, poorly fitted or top-dose-only effect, or another doubt; inactive means no such curve, though single readings can be large; an effect the other way counts as inactive or inconclusive. Unless noted, on the % scale 0 is the no-effect control and ±100 the full control effect.

What do the screens show for `COc1cc(C(=O)N2c3ccccc3CC2C)cc(OC)c1OC` (stereo not drawn)?
15-hLO-2 inh: 2.0%; IMPase Li cell: 13.5%[38.3 µM]; 12-hLO inh: 2.6%; IMPase cell inh: 5.2; PNC assembly inh: -82.0*; HPGD inh: -7.6%

Results for Cc1noc(NS(=O)(=O)c2ccc(NC(=O)CSc3nc4ccccc4[nH]3)cc2)c1C ?
15-hLO-2 inh: 0.3%; IMPase Li cell: 25.5%[38.3 µM]; 12-hLO inh: 0.2%; IMPase cell inh: 3.3; PNC assembly inh: 62.9; HPGD inh: -19.1%

What do the screens show for `CC(C)(C)c1ccc(-c2nc(NCc3cccnc3)c3ccccc3n2)cc1`?
IMPase Li cell: -1.3%; 12-hLO inh: -0.7%; PNC assembly inh: 13.6; HPGD inh: -13.2%

What do the screens show for `CCOC(=O)c1sc(=S)n(C)c1NC(=O)c1ccc(F)cc1`?
IMPase Li cell: 3.0%; 12-hLO inh: 0.7%; IMPase cell inh: 7.1; PNC assembly inh: 67.7; HPGD inh: 7.94µM*

How did O=C(c1ccccc1)N1CCN(C(=O)c2ccc3c(c2)OCCO3)CC1 do in these assays?
IMPase Li cell: 7.1%

What do the screens show for `COc1cc(/C=C(\C#N)C(N)=O)ccc1OS(=O)(=O)c1ccc(C)cc1`?
IMPase Li cell: 11.9%; 12-hLO inh: -6.5%; PNC assembly inh: -15.5; HPGD inh: 28.2µM*

How did O=C(NN=C1CCCC1)NC1CCCCC1 do in these assays?
IMPase Li cell: -4.9%; 12-hLO inh: -3.1%; PNC assembly inh: -118.2*; HPGD inh: -9.2%

Results for COc1ccc(C(=O)CSc2ccc(-c3ccco3)nn2)cc1 ?
IMPase Li cell: -1.6%; 12-hLO inh: -1.4%; IMPase cell inh: -16.1; PNC assembly inh: inconclusive; HPGD inh: -16.5%

What do the screens show for `O=C(c1cccc(C(F)(F)F)c1)c1c[nH]c(C(=O)NCCCN2CCOCC2)c1`?
IMPase Li cell: -1.6%

How did Cc1ccc(C)c(N2CCN(C(=O)c3ccccc3Br)CC2)c1 do in these assays?
15-hLO-2 inh: 1.4%; IMPase Li cell: 12.6%[38.3 µM]; 12-hLO inh: 2.0%; IMPase cell inh: -8.6; PNC assembly inh: -80.1*; HPGD inh: -5.2%

How did CCOC(=O)N1CCN(S(=O)(=O)c2ccc(C(=O)Nc3nnc(CC)o3)cc2)CC1 do in these assays?
IMPase Li cell: -5.1%; 12-hLO inh: -7.0%; PNC assembly inh: -82.5*; HPGD inh: -23.3%

Results for CC(C)(C)OC(=O)N[C@@H](Cc1ccccc1)c1nnc(S(=O)(=O)Cc2ccccc2)o1 ?
15-hLO-2 inh: inconclusive; IMPase Li cell: 30.8%[38.3 µM]; 12-hLO inh: -18.1%; IMPase cell inh: 10.0; PNC assembly inh: 14.0; HPGD inh: 3.55µM*

What do the screens show for `CCNC(=O)CC1C(=O)N(c2ccccc2)C(=O)N1Cc1ccc(OC)cc1` (stereo not drawn)?
15-hLO-2 inh: 3.5%; IMPase Li cell: -1.4%[38.3 µM]; 12-hLO inh: 7.1%; IMPase cell inh: -1.2; PNC assembly inh: inconclusive; HPGD inh: -1.6%

How did CC(C)COC(=S)Nc1ccccc1 do in these assays?
15-hLO-2 inh: -1.4%; IMPase Li cell: -6.0%[38.3 µM]; 12-hLO inh: 4.4%; IMPase cell inh: -0.4; PNC assembly inh: 3.1; HPGD inh: 11.2µM*

How did COc1cccc(-c2cc(C(=O)NC3CCCC3)no2)c1 do in these assays?
15-hLO-2 inh: -3.4%; IMPase Li cell: 22.4%[38.3 µM]; 12-hLO inh: 3.7%; IMPase cell inh: 15.1; PNC assembly inh: -2.0; HPGD inh: 15.8µM*

Results for COC(=O)NC(NC(=S)Nc1ccc([N+](=O)[O-])cc1)C(Cl)(Cl)Cl (stereo not drawn) ?
IMPase Li cell: 19.6%; 12-hLO inh: -3.8%; IMPase cell inh: -1.7; PNC assembly inh: -4.0; HPGD inh: 31.6µM*

Results for Cc1cccc(NS(=O)(=O)c2cc(C(=O)OC(C)C(=O)NCc3ccc4c(c3)OCO4)ccc2C)c1 (stereo not drawn) ?
IMPase Li cell: 19.2%; 12-hLO inh: -2.2%; IMPase cell inh: 8.7; PNC assembly inh: -12.4; HPGD inh: -13.5%

What do the screens show for `COc1ccc2c(CC(=O)Nc3ccccc3OC)coc2c1`?
IMPase Li cell: 12.9%

Results for O=c1cnc2cnc(N3CCNCC3)nc2n1Cc1ccc(F)cc1 ?
15-hLO-2 inh: 0.2%; IMPase Li cell: 10.0%

What do the screens show for `COc1cc(/C=N/O)cc(Br)c1OCC(=O)NCc1ccccc1`?
IMPase Li cell: 0.0%; 12-hLO inh: -3.9%; PNC assembly inh: inconclusive; HPGD inh: 14.1µM*

How did COc1ccc(Cn2c(SCC(=O)NCc3ccco3)nc3ccsc3c2=O)cc1 do in these assays?
15-hLO-2 inh: -1.1%; IMPase Li cell: 3.5%; 12-hLO inh: 2.4%; IMPase cell inh: 2.2; PNC assembly inh: 4.6; HPGD inh: -6.0%

How did CC[C@](N)(CCC(=O)O)C(=O)O do in these assays?
15-hLO-2 inh: 21.9%; IMPase Li cell: -6.0%; 12-hLO inh: -4.1%; IMPase cell inh: -7.8; HPGD inh: -3.6%

How did N#C/C(=C\c1ccc(O)c(O)c1)C(=O)OCCc1cccs1 do in these assays?
15-hLO-2 inh: 12.6µM*; IMPase Li cell: 12.6%; 12-hLO inh: inconclusive; IMPase cell inh: 1.5; HPGD inh: 28.2µM*

Results for CN(C)C=Nc1ccc2nn(-c3ccccc3)nc2c1 ?
15-hLO-2 inh: 26.3%; IMPase Li cell: 12.6µM*; 12-hLO inh: 5.2%; IMPase cell inh: -23.8; PNC assembly inh: 71.7; HPGD inh: inconclusive

What do the screens show for `O=C(Nc1ccc(C(=O)N2CCCC2)cc1)c1ccccc1F`?
15-hLO-2 inh: 1.6%; IMPase Li cell: -6.2%[38.3 µM]; 12-hLO inh: -2.9%; IMPase cell inh: 2.8; PNC assembly inh: -21.4; HPGD inh: 3.16µM*

Results for Cc1ccc(S(=O)(=O)CCSC(=N)N)cc1 ?
IMPase Li cell: 8.5%

How did Cc1cccc(-c2nnc(SCC#N)n2C)c1 do in these assays?
IMPase Li cell: -0.8%

What do the screens show for `CCn1ncc(C(=O)Nc2cccc(Cl)c2)c1C`?
IMPase Li cell: -8.2%; 12-hLO inh: 0.3%; PNC assembly inh: -88.6*; HPGD inh: -3.9%

Results for CC(=O)c1cc2c(O)c(O)ccc2o1 ?
15-hLO-2 inh: -18.6%; 12-hLO inh: inconclusive; IMPase cell inh: 15.6; PNC assembly inh: inconclusive
